The campaign covered roughly 140,000 compounds. About 240 (0.17%) were called active. Roughly 9% stayed inconclusive and do not appear here. This excerpt belongs to a sample that is enriched for actives. Values without a mark were called inactive. The call rests on the fitted dose curve; in most records, active means well fitted inhibition curve with a large enough effect; inconclusive means small, poorly fitted or top-dose-only effect; inactive means no such curve, though single readings can be large or run the other way.
Potency means the concentration at half of the fitted maximal effect.

The nature of this assay: Primary qHTS assay for inhibitors of alpha-synuclein gene (SNCA) expression. Further: nearly all actives have a fitted effect of over 45% in size.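 On activity change, negative = inhibition: plate controls were DMSO cells for no effect and cell-free wells for full effect.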 The settings on record: HEK-293 SNCA-luciferase knock-in, luminescence, 24 h; series mostly up to 57.2 µM; activity change, negative = inhibition: at the top concentration. (In general: Quantitative high-throughput screening tests each substance at several concentrations.)
Consider `CC[C@H]1CN(C(=O)c2ccc(F)cc2)CC[C@H]1CC(=O)N[C@@H](CO)CC(C)C`, for which the “activity change, negative = inhibition” value is 2.09% [at 87.6 µM]. In the case of `COCC(=O)N1CCCC(C(=O)N2CCC3(CC2)CC(=O)Nc2ccccc2O3)C1` (stereo not given), the “activity change, negative = inhibition” value is -9.94%. `Cc1nn2c(c1-c1ccccc1-c1ccccc1)N(CC1CC1)CCC2`: the Potency is 2.51 µM (active).

On to `Cc1nn2c(c1-c1ccccc1N1CCCC1)N(C(=O)c1ccc(Oc3ccccc3)cc1)CCC2`, for which the “activity change, negative = inhibition” value is 16.9%. In the case of `COc1cccc(C(=O)N2CCCC(C(=O)N3CCC(c4nc5ccncc5[nH]4)C3)C2)c1` (stereo not given), the “activity change, negative = inhibition” value was -0.429%. Same read-out and setting: under `COc1ccc(Cc2nnc3ccc(C(=O)NCCc4ccc(F)cc4)cn23)cc1` stands 15%. As for `COc1ccc(-c2cc3nc4c(c(=O)n3[nH]2)CCN(C(=O)c2ccccc2C)C4)cc1`, the “activity change, negative = inhibition” value is -10.8%. `Cc1cn2nc(C(=O)Nc3ccc(F)cc3C)cc2c(N(C)Cc2ccccc2)n1`: the “activity change, negative = inhibition” value is 15.7%. Regarding `CCc1nc2c(c(-c3ccc(O)cc3)n1)CCN(Cc1cccc(OC)c1)CC2`, the “activity change, negative = inhibition” value was 7.49%. On to `O=C(c1cccs1)N1CCCCCC1CN1CCCC1` (stereo not given), for which the “activity change, negative = inhibition” value was 1.11%. For the compound `N[C@@H]1CCN(Cc2cccc(Oc3ccc(F)cc3)c2)C[C@H]1O`, the “activity change, negative = inhibition” value was 16.8%.

Consider `O=C(COc1ccc(F)cc1)NC1CCc2n[nH]c(=O)n2CC1` (stereo not given), for which the “activity change, negative = inhibition” value is -1.66%. Still for that read-out and setting: under `CNC(=O)[C@H]1C[C@H](Oc2ccccc2)CN1C(=O)CCn1nc(C)cc1C` stands 33.4%; under `Cc1ccccc1NC(=O)c1cc2cn(C(C)C)cc2s1`, 2.8%. For the compound `O=C(Cc1c[nH]c2ncc(-c3ccccc3F)cc12)N1CCOCC1`, the “activity change, negative = inhibition” value is -19.1% [at 87.6 µM].

On to `O=C(O)COc1ccc(-c2nccc3c2C(=O)N(Cc2ccccc2)CC(COc2cccc(C(F)(F)F)c2)O3)cc1` (stereo not given), for which the “activity change, negative = inhibition” value was 0.232%. Regarding `O=C(c1cccs1)N1CC[C@H](c2nnc(Cc3c[nH]c4ccccc34)o2)C1`, the “activity change, negative = inhibition” value was -17.1% [at 87.6 µM]. As to `Cc1ccc(S(=O)(=O)N2CCC3(CC2)C(=O)N(CC(=O)NC(C)C)CN3c2ccccc2)cc1`, the “activity change, negative = inhibition” value was -12.8%. As for `O=C(NCC1Cn2cccc2CN1Cc1ccccc1)c1ccco1` (stereo not given), the “activity change, negative = inhibition” value is 43.1%. Turning to `O=C(c1ccccc1Cl)N1CCCN(c2cc(-c3ccc(F)cc3)[nH]n2)CC1`, the “activity change, negative = inhibition” value was -1.66%. Still for that read-out and setting: under `CCn1ccc(C(=O)N2CCC(C3CCN(C(C)=O)CC3)C2)n1` (stereo not given) stands 4.71%; under `Cc1ccc(C(=O)N2CCCN(C(=O)C3CC3)c3ccccc32)cc1F`, -19.9%; under `Cc1nn2c(c1-c1ccccc1-c1ccccc1)N(C(=O)CN1CCOCC1)CCC2`, -12% [at 87.6 µM]. Turning to `CC(C)(C)c1csc(NC(=O)c2ccc3c(c2)OCCN(C2CCC2)C3)n1`, the “activity change, negative = inhibition” value is -24.7% [at 87.6 µM]. The same measure, in the same setting: under `O=C(NCC1CC1)c1ccc2nnc(Cc3ccc(Cl)cc3)n2c1` stands -11.1%.

These data come from PubChem BioAssay AID1671194 (National Center for Advancing Translational Sciences (NCATS), 2021).
